Assay results published in PubChem BioAssay AID651812 (National Center for Advancing Translational Sciences (NCATS), 2012).
Among all 2,100 compounds or so, about 650 (31%) were called active. Another 16% or so got no clear call; they are omitted. The call rests on the fitted dose curve; in most records, active means well fitted inhibition curve with a large enough effect; inconclusive means small, poorly fitted or top-dose-only effect; inactive means flat fitted curve, though single readings scatter. The list shows a part of the results. Where a call stands in place of a potency, no number is given.

Assay: qHTS for inhibitors of Vif-A3G interactions: Cherry picks; further: nearly all actives have a fitted effect of over 80% in size
Conditions: HeLa A3G-eYFP + Vif (tagged APOBEC3G with the HIV-1 protein that degrades it), 24 h; Potency: eYFP fluorescence increase; series mostly up to 36.9 µM
Excerpt: The recent discovery and characterization of host restriction factors, which provide a potent defense to invading retroviruses, has provided new targets for antiviral drug development. APOBEC3G (A3G) and APOBEC3F (A3F) are potent cytidine deaminases that block HIV-1 replication; HIV-1 expresses the Vif protein, which counteracts A3G and A3F by binding to them and inducing their proteasomal degradation. The Vif-A3G and Vif-A3F interactions provide two potential targets for development of small molecules which can interfere with the ability of Vif to degrade A3G or A3F. […] To identify inhibitors that can interfere with Vif mediated degradation of A3G and A3F, we have developed Hela cell lines that stably express A3G or A3F tagged with eYFP at the C-terminal end (A3G-eYFP or A3F-eYFP, respectively) and Vif. In the absence of an inhibitor, Vif induces degradation of A3G-eYFP and A3F-eYFP, and the cells are not fluorescent. In the presence of an inhibitor, it is expected that Vif will be unable to degrade A3G-eYFP and/or A3F-eYFP, resulting in an increase in yellow fluorescence. In this assay, Vif A3G was screened against the cherry picks ordered from the MLSMR. NIH Chemical Genomics Center [NCGC] NIH Molecular Libraries Probe Centers Network [MLPCN] MLPCN Grant: MH093245 Assay Submitter (PI): Vinay Pathak, National Cancer Institute
A3G-Vif cells were harvested from T225 flask and resuspended in phenol free OPTI-MEM medium with 5% FBS. Then 5 uL of 140,000 cells/mL resuspended cells was dispensed into each well of low base Aurora COC 1,536-well plates (black walled, clear bottom) using a Multidrop Combi dispenser. After overnight culture at 37 deg C with 5% CO2, a total of 23 nL of compounds at 5 selected concentrations from the NPC or positive control (2 mM stock of MG132) in DMSO was transferred to each well of the assay plate using a pintool (Kalypsys, San Diego, CA), and the plates were further incubated at 37 deg C with 5% CO2 for 24 hours. After that, the plates were measured on Acumen Explorer (TTP Lab Tech). The fluorescence was detected by 488 nm/Ex and […].
Potency means the concentration at half of the fitted maximal effect.

Question: With `O=C(NCCN1C(=O)S/C(=C\c2ccc(OC(F)F)cc2)C1=O)c1cnccn1` as the compound, how does the Potency read?
Answer: inactive

Question: Which Potency does the source give for `CN1C(=O)/C(=C\c2ccc(N(C)C)cc2)OC1=S` here?
Answer: 4.98 µM (active)

Question: For `Cc1cccc(-c2noc(-c3ccc(NCc4ccco4)c([N+](=O)[O-])c3)n2)c1`, which Potency is on record?
Answer: 16.4 µM (active)

Question: Which Potency does the source give for `Cc1ccc(Nc2nc(Cl)c(C=O)s2)cc1Cl` here?
Answer: 16.4 µM (active)

Question: For `CSc1nc(Sc2ccccc2Cl)c2ccccc2n1`, which Potency is on record?
Answer: inactive

Question: With `Nc1c(N(CCC2=CCCCC2)C(=O)c2ccc([N+](=O)[O-])o2)c(=O)[nH]c(=O)n1Cc1ccccc1` as the compound, how does the Potency read?
Answer: 18.4 µM (active)

Question: For `N#C/C(=C/c1ccc(N2CCCCC2)o1)c1cccc(F)c1`, which Potency is on record?
Answer: 8.2 µM (active)

Question: For `COC(=O)C1CCC(=O)N1C(c1ccc(OC)cc1)c1cc(OC)c(OC)c(OC)c1` (stereo not given), which Potency is on record?
Answer: inactive

Question: For `CN(C)c1ccc(/C=C/c2cc(N(C)C)nc3ccccc23)cc1`, which Potency is on record?
Answer: 13 µM (active)

Question: With `CCOc1ccc(Br)cc1C(=O)Nc1ccc(C(=O)NCC(C)C)cc1` as the compound, how does the Potency read?
Answer: 6.51 µM (active)

Question: For `COc1cc2c3nnc(-c4ccc(F)cc4)c-3cn(Cc3ccc(C)cc3)c2cc1OC`, which Potency is on record?
Answer: 5.59 µM (active)

Question: For `Cc1cccc(N2CCN(C(=O)c3cccc(N4CCCC4=O)c3)C(C)C2)c1` (stereo not given), which Potency is on record?
Answer: inactive

Question: With `CCN(Cc1ccccc1)c1ccc(/C=C/c2nccc3ccccc23)cc1` as the compound, how does the Potency read?
Answer: 20.6 µM (active)

Question: With `O=C(c1[nH]c(C(F)(F)F)nc1-c1ccccc1)N1CCN(c2cccc(C(F)(F)F)n2)CC1` as the compound, how does the Potency read?
Answer: inactive

Question: Which Potency does the source give for `CCOC(=O)/C(C#N)=C\C=C1C=CN(C)C=C1` here?
Answer: 8.2 µM (active)

Question: For `O=[N+]([O-])c1ccc(N=Nc2ccc(O)c3ccccc23)cc1`, which Potency is on record?
Answer: inactive

Question: With `CCN(CC)c1ccc2cc(-c3nc4ccccc4n3C)c(=O)oc2c1` as the compound, how does the Potency read?
Answer: 16.4 µM (active)

Question: For `COc1ccc(-n2nnnc2-c2ccccc2)cc1`, which Potency is on record?
Answer: inactive

Question: With `CCOc1ccc(-n2nnnc2SCC(=O)c2ccccc2)cc1` as the compound, how does the Potency read?
Answer: inactive

Question: With `CCOC(=O)CN1C(=O)S/C(=C/c2ccc(N3CCCCC3)o2)C1=O` as the compound, how does the Potency read?
Answer: 5.8 µM (active)

Question: Which Potency does the source give for `CC(=O)c1cccc(NC(=O)/C=C/c2ccc([N+](=O)[O-])s2)c1` here?
Answer: 8.2 µM (active)

Question: Which Potency does the source give for `Cc1ccc([N+](=O)[O-])cc1-c1ccc(/C=C(\C#N)c2[nH]nc(N)c2C#N)o1` here?
Answer: inactive

Question: For `COc1cc2c(cc1OC)C(C)N(C(=O)c1cc(C)on1)CC2` (stereo not given), which Potency is on record?
Answer: inactive

Question: With `CCOC(=O)/C=c1\s/c(=C\c2ccccc2C)c(=O)n1CC(=O)NCc1ccc2c(c1)OCO2` as the compound, how does the Potency read?
Answer: 15.8 µM (active)

Question: Which Potency does the source give for `CN1CCc2c(sc(NC(=O)CSc3ccc(F)cc3)c2-c2nc3ccccc3s2)C1` here?
Answer: 1.64 µM (active)

Question: Which Potency does the source give for `COc1ccc(/C=N/NC(=O)c2cccnc2)cc1COc1ccc(NC(C)=O)cc1` here?
Answer: inactive

Question: Which Potency does the source give for `Cc1ccc(Cn2nnc3c(=O)n(CC(=O)NCc4ccccc4)cnc32)cc1` here?
Answer: inactive

Question: For `Cc1cc(C)nc(NC(=S)Nc2cccc(Cl)c2Cl)c1`, which Potency is on record?
Answer: inactive

Question: For `O=C(N/N=C/c1cccc(F)c1)c1cc(-c2ccco2)nc2ccccc12`, which Potency is on record?
Answer: inactive

Question: With `COC(=O)CCC(=O)NC(=S)Nc1sc(C)c(C)c1C(N)=O` as the compound, how does the Potency read?
Answer: inactive

Question: Which Potency does the source give for `COc1cc(C2C3=C(COC3=O)Oc3cc4c(cc32)OCO4)ccc1OC(C)=O` (stereo not given) here?
Answer: inactive

Question: Which Potency does the source give for `CN(C)c1ccc(/C=C2\NC(=S)N(Cc3ccccc3)C2=O)cc1` here?
Answer: 9.94 µM (active)

Question: Which Potency does the source give for `O=C(Nc1ccc2c(c1)OCCO2)C(=O)c1c[nH]c2ccccc12` here?
Answer: inactive

Question: For `CCOC(=O)CCc1ccc(NC(=O)/C=C/c2ccc([N+](=O)[O-])o2)cc1`, which Potency is on record?
Answer: 23.1 µM (active)

Question: With `CCOC(=O)C(C)Oc1cccc2c(=O)n(CC(=O)NCc3ccco3)ccc12` (stereo not given) as the compound, how does the Potency read?
Answer: inactive

Question: Which Potency does the source give for `COc1cc(Cn2c3ccc(NC(=O)CCc4ccccc4)cc3c(=O)n2C)ccc1F` here?
Answer: inactive

Question: With `CCN(CC)c1ccc(/C=C/C(=O)c2ccc(Br)cc2)cc1` as the compound, how does the Potency read?
Answer: 25.9 µM (active)

Question: For `N#Cc1c(-c2ccccc2)c(-c2ccccc2)nn(CC(=O)NNC(=O)Nc2ccccc2)c1=O`, which Potency is on record?
Answer: inactive

Question: For `O=C(NC(=S)N1CCN(C2CCCCC2)CC1)c1ccccc1`, which Potency is on record?
Answer: inactive

Question: Which Potency does the source give for `Cc1cc(NC(=O)Nc2nnc(N(C)Cc3ccccc3)s2)ccc1Br` here?
Answer: inactive

Question: With `CCOc1ccc(C(C)=O)cc1COc1cccnc1[N+](=O)[O-]` as the compound, how does the Potency read?
Answer: inactive

Question: Which Potency does the source give for `COc1ccc2cc(-c3nc(Cl)c4c5c(sc4n3)CC(C)CC5)c(=O)oc2c1` (stereo not given) here?
Answer: 4.11 µM (active)

Question: For `CCOC(=O)c1cccc(NC(=O)N2CC=C(c3c[nH]c4ccccc34)CC2)c1`, which Potency is on record?
Answer: inactive

Question: For `CCCn1nnc(NC(=S)NC(=O)c2ccccc2OC)n1`, which Potency is on record?
Answer: inactive

Question: Which Potency does the source give for `CC1(C)CCN2CCC(C)(C)c3c(O)ccc1c32` here?
Answer: 14 µM (active)

Question: For `Nc1ccccc1C=C1Cc2ccccc2C1=O`, which Potency is on record?
Answer: 16.4 µM (active)

Question: For `Cc1ccccc1-n1c(/C=C/c2c(C)n(C)c3ccccc23)nc2ccccc2c1=O`, which Potency is on record?
Answer: 8.2 µM (active)

Question: For `CN1/C(=C\C=C2/SC(=S)NC2=O)C(C)(C)c2ccccc21`, which Potency is on record?
Answer: 2.5 µM (active)

Question: Which Potency does the source give for `COc1ccc(C2C(C#N)=C(N)Oc3cc(N)ccc32)cc1OC` (stereo not given) here?
Answer: inactive

Question: For `c1ccc(N=NC2=NN(c3ccccc3)CS2)cc1`, which Potency is on record?
Answer: inactive

Question: With `C=C(/C=C/c1ccc(N(C)C)cc1)c1nc2ccccc2s1` as the compound, how does the Potency read?
Answer: 18.4 µM (active)

Question: Which Potency does the source give for `CC1C/C(=C/c2cccs2)C(=O)/C(=C/c2cccs2)C1` (stereo not given) here?
Answer: inactive

Question: For `O=S(=O)(Nc1nc2n(n1)C(c1ccccc1)C=C(c1ccc(Cl)cc1)N2)c1ccccc1` (stereo not given), which Potency is on record?
Answer: 18.4 µM (active)

Question: With `Cc1cccc(N=C2NC(=O)/C(=C/c3cccn3C)S2)c1` as the compound, how does the Potency read?
Answer: inactive

Question: Which Potency does the source give for `CCN(CC)S(=O)(=O)c1cc([N+](=O)[O-])ccc1N=Nc1c(O)[nH]c2ccccc12` here?
Answer: 20.6 µM (active)

Question: Which Potency does the source give for `O=S(=O)([N-]c1nc2ccccc2nc1-[n+]1ccc(-c2ccncc2)cc1)c1ccccc1` here?
Answer: inactive

Question: Which Potency does the source give for `CCCCOc1ccc(/C=C/C2=CC(C)(C)NC(=S)N2)cc1OCC` here?
Answer: inactive

Question: For `CCOc1ccc(CN2C(=O)c3ccccc3Sc3ccc(C(=O)O)cc32)cc1`, which Potency is on record?
Answer: inactive

Question: For `Cc1cc(C)cc(NC2=NC3(CCCCC3)N=C(N)N2)c1`, which Potency is on record?
Answer: inactive

Question: With `CCN(CC)c1ccc2c(c1)oc(=O)c1c(Cl)cc(=O)oc12` as the compound, how does the Potency read?
Answer: 23.1 µM (active)

Question: Which Potency does the source give for `CCOc1ccc(N/C=C/C(=O)c2cc(OC)c(OC)c(OC)c2)cc1` here?
Answer: inactive

Question: With `C(=C\c1c[nH]c2ccccc12)/c1nccc2ccccc12` as the compound, how does the Potency read?
Answer: 14.6 µM (active)

Question: With `Cc1cccc(NC(=O)/C=C/c2ccc([N+](=O)[O-])s2)c1` as the compound, how does the Potency read?
Answer: 4.11 µM (active)

Question: With `O=C(N/N=C/c1ccc(Cl)cc1)c1cc(-c2cccnc2)nc2ccccc12` as the compound, how does the Potency read?
Answer: inactive

Question: With `CCOC(=O)Nc1ccc2nc(-c3cscn3)[nH]c2c1` as the compound, how does the Potency read?
Answer: inactive
